Our source for the Potency, activity, negative = inhibition and activity change, negative = inhibition values is PubChem BioAssay (Tox21).

Results filed as inconclusive are left out. More than one record can exist for a structure, and the calls need not agree. Active and inactive are the calls of the source. Calls come from the whole dose curve.

For assay [1], the target named is Acetylcholinesterase (Homo sapiens) (UniProt P22303). Kind of assay: Acetylcholinesterase (AChE) small molecule antagonists: colormetric cell-based qHTS assay (AID 1347395). Note: nearly all actives have a fitted effect of over 30% in size. Note: potency is the fitted concentration of half-maximal effect. The gist of the method: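 Colorimetric read-out: DTNB detects thiocholine released when cellular AChE in SH-SY5Y cells hydrolyses acetylthiocholine. Cells attached overnight, received compound for 30 min at 37 C, then substrate mix for 90 min at 37 C.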

For assay [2] the target is unchanged. Kind of assay: Acetylcholinesterase (AChE) small molecule antagonists: enzyme-based qHTS assay (AID 1347397). Note: nearly all actives have a fitted effect of over 55% in size. Note: potency is the fitted concentration of half-maximal effect. The following applies: Potency: AChE enzyme activity inhibition; outcome: AChE enzyme activity inhibition. In short, it runs like this: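 Tox21 library chemicals are tested in qHTS format against recombinant human AChE. The enzyme, dispensed at 50 mU/mL, sits with compound for 30 min at room temperature. A DTNB–acetylthiocholine cocktail follows, and colour is read after 10 min.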

For assay [3] the target is unchanged. Kind of assay: Acetylcholinesterase (AChE) small molecule antagonists: fluorescence cell-based qHTS assay (AID 1347398). Note: nearly all actives have a fitted effect of over 50% in size. Note: potency is the fitted concentration of half-maximal effect. The following applies: Potency: AChE activity; outcome: AChE activity. The gist of the method: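 Cellular AChE inhibition: SH-SY5Y cells treated with test chemical for 30 min at 37 C, then acetylthiocholine hydrolysis followed over 40 min at room temperature via thiocholine-reactive Thiolite Green fluorescence (490/520 nm).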

Assay [4] shares this target. Kind of assay: Acetylcholinesterase (AChE) small molecule antagonists: enzyme-based qHTS assay with human liver microsomes (AID 1347399). Note: nearly all actives have a fitted effect of over 60% in size. The following applies: Potency: qHTS inhibition; outcome: qHTS inhibition. The gist of the method: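 Recombinant human AChE (50 mU/mL in the enzyme mix) and human liver microsomes (0.25 mg/mL final) were preincubated with compound and NADPH (0.25 mg/mL final) for 30 min at 37 C. Acetylthiocholine/DTNB was then added; thiocholine was read colorimetrically after 10 min at room temperature.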
% is set by controls: 0 for no effect and ±100 for the full control effect.

Sequence of Acetylcholinesterase (Homo sapiens) (P22303 whole entry, looked up): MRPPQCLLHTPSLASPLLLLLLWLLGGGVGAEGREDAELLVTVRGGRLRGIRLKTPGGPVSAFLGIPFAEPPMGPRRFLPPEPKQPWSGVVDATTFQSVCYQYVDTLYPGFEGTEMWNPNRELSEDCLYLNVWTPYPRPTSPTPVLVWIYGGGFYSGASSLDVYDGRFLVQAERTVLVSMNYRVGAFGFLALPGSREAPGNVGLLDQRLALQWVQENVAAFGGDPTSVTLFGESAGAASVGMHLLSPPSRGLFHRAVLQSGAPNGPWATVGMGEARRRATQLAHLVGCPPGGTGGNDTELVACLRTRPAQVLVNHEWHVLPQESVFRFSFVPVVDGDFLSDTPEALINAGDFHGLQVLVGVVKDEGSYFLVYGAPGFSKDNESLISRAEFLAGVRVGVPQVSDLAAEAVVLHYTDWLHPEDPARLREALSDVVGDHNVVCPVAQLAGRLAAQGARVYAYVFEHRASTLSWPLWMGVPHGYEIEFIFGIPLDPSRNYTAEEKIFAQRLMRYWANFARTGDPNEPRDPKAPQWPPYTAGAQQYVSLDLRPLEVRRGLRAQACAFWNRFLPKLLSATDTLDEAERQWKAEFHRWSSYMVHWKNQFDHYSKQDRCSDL

Take `[O-][N+](=Nc1ccccc1)c1ccccc1`: the Potency result in assay [1], in assay [2], in assay [3] and in assay [4] was “inactive” in each case.
In the case of `O=C(O)CCCl`, the Potency entry in assay [1], in assay [2], in assay [3] and in assay [4] was “inactive” throughout.
Turning to `Cc1nn(C)c(Oc2ccccc2)c1/C=N/OCc1ccc(C(=O)OC(C)(C)C)cc1`, the Potency result in assay [1], in assay [2], in assay [3] and in assay [4] was “inactive” each time.
Take `CC(=O)CC/C=C(\C)CCC=C(C)C`: the Potency entry in assay [1], in assay [2], in assay [3] and in assay [4] was “inactive” each time.
For the compound `Cc1c(F)c(N2CCNC(C)C2)cc2c1c(=O)c(C(=O)O)cn2C1CC1` (stereo not given), the Potency entry in assay [1], in assay [2], in assay [3] and in assay [4] was “inactive” in each case.
Turning to `C=C(C)C1CC=C(C)CC1` (stereo not given), the Potency result in assay [1], in assay [2], in assay [3] and in assay [4] was “inactive” each time.
For `Cc1c(C(N)=O)cc([N+](=O)[O-])cc1[N+](=O)[O-]`, the Potency result in assay [1], in assay [2], in assay [3] and in assay [4] was “inactive” in each case.
For `CC1(C)SC(C)(C)SC(C)(C)S1`, the Potency result in assay [1], in assay [2], in assay [3] and in assay [4] was “inactive” throughout.
For `C=CC(C)(O)CCC=C(C)C` (stereo not given), the Potency result in assay [1], in assay [2], in assay [3] and in assay [4] was “inactive” in each case.
With `Oc1ccc(Cc2ccccc2)cc1`, the Potency result in assay [1], in assay [2], in assay [3] and in assay [4] was “inactive” throughout.
`CN(C)CCOC(=O)C(c1ccccc1)C1(O)CCCC1` (stereo not given): the Potency result in assay [1], in assay [2], in assay [3] and in assay [4] was “inactive” in each case.
As to `O=C(O)c1ccccc1OP(=O)(O)O`, the Potency entry in assay [1], in assay [2], in assay [3] and in assay [4] was “inactive” in each case.
As to `Nc1ccn([C@H]2CC[C@@H](CO)O2)c(=O)n1`, the Potency entry in assay [1], in assay [2], in assay [3] and in assay [4] was “inactive” in each case.
On to `O=C=NCc1cccc(CN=C=O)c1`, for which the activity, negative = inhibition in assay [1] was -0.545% [at 23.6 µM] (inactive). The activity change, negative = inhibition in assay [2] is 0.393% [at 23.6 µM] (inactive); in assay [3], -0.0492% [at 23.8 µM] (inactive); in assay [4], 0.648% [at 23.6 µM] (inactive).
As to `COc1ccc(Nc2ccc(OC)cc2)cc1`, the Potency entry in assay [1], in assay [2], in assay [3] and in assay [4] was “inactive” throughout.
For the compound `c1cc(CCCc2ccncc2)ccn1`, the Potency result in assay [1], in assay [2], in assay [3] and in assay [4] was “inactive” in each case.
`COc1cccc(OC)c1O`: the Potency entry in assay [1], in assay [2], in assay [3] and in assay [4] was “inactive” in each case.
Regarding `CC(=O)Oc1ccc([N+](=O)[O-])cc1CCl`, the Potency result in assay [1], in assay [2], in assay [3] and in assay [4] was “inactive” throughout.
As to `CC(C)C(=O)OC/C=C/c1ccccc1`, the Potency entry in assay [1], in assay [2], in assay [3] and in assay [4] was “inactive” in each case.
With `OC[C@H]1O[C@H](O[C@]2(CCl)O[C@H](CCl)[C@@H](O)[C@@H]2O)[C@H](O)[C@@H](O)[C@H]1Cl`, the Potency result in assay [1], in assay [2], in assay [3] and in assay [4] was “inactive” in each case.
Take `NC(=O)c1ccccc1Cl`: the Potency result in assay [1], in assay [2], in assay [3] and in assay [4] was “inactive” each time.
Regarding `CC1=NN(c2ccccc2)C(=O)C1`, the Potency result in assay [1] and in assay [4] was “inactive” throughout. The Potency in assay [2] is 35.8 µM (active) and inactive; in assay [3], 5.06 µM (active) and inactive.
For `Nc1ccc(C(=O)Oc2ccccc2)c(O)c1`, the Potency result in assay [1], in assay [2], in assay [3] and in assay [4] was “inactive” in each case.
For the compound `CC(CN)CCCN` (stereo not given), the Potency result in assay [1], in assay [2], in assay [3] and in assay [4] was “inactive” each time.
On to `CC(C)CC(C)O` (stereo not given), for which the Potency result in assay [1], in assay [2], in assay [3] and in assay [4] was “inactive” in each case.
`CCOC(=O)C1OC1c1ccccc1` (stereo not given): the Potency result in assay [1], in assay [2], in assay [3] and in assay [4] was “inactive” throughout.
Take `CCOC(=O)OC(C)OC1=C(C(=O)Nc2ccccn2)N(C)S(=O)(=O)c2ccccc21` (stereo not given): the Potency entry in assay [1], in assay [2], in assay [3] and in assay [4] was “inactive” in each case.
Take `CC(C)(C)C(=O)OCOP(=O)(COCCn1cnc2c(N)ncnc21)OCOC(=O)C(C)(C)C`: the Potency is 30.9 µM (active) in assay [1], 38.9 µM (active) in assay [2] and 13.8 µM (active) in assay [3]. Moreover, the Potency entry in assay [4] is “inactive”.
Regarding `CCCCN(CCC(=O)OCC)C(C)=O`, the Potency entry in assay [1], in assay [2], in assay [3] and in assay [4] was “inactive” in each case.
`C[C@@H]1CN(c2c(F)c(N)c3c(=O)c(C(=O)O)cn(C4CC4)c3c2F)C[C@H](C)N1`: the activity, negative = inhibition in assay [1] was 1.94% [at 23.6 µM] (inactive). In addition, the activity change, negative = inhibition in assay [2] was -2.1% [at 23.6 µM] (inactive); in assay [3] it was -0.604% [at 23.8 µM] (inactive); in assay [4] it was 0.841% [at 23.6 µM] (inactive).
Consider `NCCCN1CCN(CCCN)CC1`, for which the Potency result in assay [1], in assay [2], in assay [3] and in assay [4] was “inactive” each time.
On to `NNc1nc(-c2ccccc2)cs1`, for which the Potency result in assay [1], in assay [2], in assay [3] and in assay [4] was “inactive” each time.
Turning to `Cc1ccc(C)c(O)c1`, the Potency result in assay [1], in assay [2], in assay [3] and in assay [4] was “inactive” each time.
As for `CC1=CC[C@H]2C[C@@H]1C2(C)C`, the Potency result in assay [1] and in assay [4] was “inactive” in each case. Also, the Potency was 63.9 µM (active) and inactive in assay [2]; 32 µM (active) and inactive in assay [3].
On to `CCCCCOC(=O)Nc1nc(=O)n([C@@H]2O[C@H](C)[C@@H](O)[C@H]2O)cc1F`, for which the Potency result in assay [1], in assay [2], in assay [3] and in assay [4] was “inactive” in each case.
As to `COc1c(Cl)ccc(Cl)c1C(=O)O`, the Potency entry in assay [1], in assay [2], in assay [3] and in assay [4] was “inactive” throughout.
`Nc1c(Cl)cc(Cl)cc1Cl`: the Potency entry in assay [1], in assay [2], in assay [3] and in assay [4] was “inactive” throughout.
Take `CCCC/C=C\CCCCCCCCCC=O`: the Potency entry in assay [1], in assay [2], in assay [3] and in assay [4] was “inactive” each time.
`C[C@@H](O)[C@H]1C(=O)N2C(C(=O)O)=C(S[C@@H]3CN[C@H](C(=O)N(C)C)C3)[C@H](C)[C@H]12`: the Potency entry in assay [1], in assay [2], in assay [3] and in assay [4] was “inactive” in each case.
On to `O=S(=O)(Oc1ccc(Cl)cc1)c1ccccc1`, for which the Potency entry in assay [1], in assay [2], in assay [3] and in assay [4] was “inactive” throughout.
Regarding `c1cc(N(CC2CO2)CC2CO2)ccc1Cc1ccc(N(CC2CO2)CC2CO2)cc1` (stereo not given), the Potency entry in assay [1], in assay [2], in assay [3] and in assay [4] was “inactive” throughout.
`NCCOCCO`: the Potency result in assay [1], in assay [2], in assay [3] and in assay [4] was “inactive” in each case.
In the case of `O=C(O)c1cc(Br)c(O)c(Br)c1`, the Potency result in assay [1], in assay [2], in assay [3] and in assay [4] was “inactive” each time.
With `CCCCCCCCCCCCC(=O)O`, the Potency result in assay [1], in assay [2], in assay [3] and in assay [4] was “inactive” each time.
For the compound `O=C1CCCCCCCCCCCN1`, the Potency result in assay [1], in assay [2], in assay [3] and in assay [4] was “inactive” in each case.
Regarding `CCOC(=O)CC(O)(CC(=O)OCC)C(=O)OCC`, the Potency result in assay [1], in assay [2], in assay [3] and in assay [4] was “inactive” each time.
With `C=CCCCCCCCCC=O`, the Potency entry in assay [1], in assay [2], in assay [3] and in assay [4] was “inactive” each time.
As to `OC[C@]1(O)OC[C@@H](O)[C@H](O)[C@@H]1O`, the Potency result in assay [1], in assay [2], in assay [3] and in assay [4] was “inactive” throughout.
As to `CC(C)CC(C)CC(C)CC(C)COC(=O)c1ccccc1C(=O)OCC(C)CC(C)CC(C)CC(C)C` (stereo not given), the Potency result in assay [1], in assay [2], in assay [3] and in assay [4] was “inactive” throughout.
For the compound `C=CC(=O)OCC(O)COc1ccccc1` (stereo not given), the Potency result in assay [1], in assay [2], in assay [3] and in assay [4] was “inactive” throughout.
On to `CCOC(C)OCC`, for which the Potency entry in assay [1], in assay [2], in assay [3] and in assay [4] was “inactive” each time.
Consider `O=C(O)CC(C(=O)O)C(CC(=O)O)C(=O)O` (stereo not given), for which the Potency entry in assay [1], in assay [2], in assay [3] and in assay [4] was “inactive” each time.
With `C/C=C/c1ccc(OC)cc1`, the Potency result in assay [1], in assay [2], in assay [3] and in assay [4] was “inactive” each time.
For `NC[C@H](O)c1ccc(O)c(O)c1`, the Potency entry in assay [1], in assay [2], in assay [3] and in assay [4] was “inactive” each time.
Regarding `Cc1cc(N)n(-c2ccccc2)n1`, the Potency result in assay [1], in assay [2], in assay [3] and in assay [4] was “inactive” in each case.
For `Cc1cc(S(=O)(=O)O)c(N)cc1Cl`, the Potency result in assay [1], in assay [2], in assay [3] and in assay [4] was “inactive” each time.
For the compound `O=C(c1ccccc1)c1ccc(O)cc1`, the Potency result in assay [1], in assay [2], in assay [3] and in assay [4] was “inactive” throughout.
As for `O[Si](c1ccccc1)(c1ccccc1)c1ccccc1`, the Potency result in assay [1], in assay [2], in assay [3] and in assay [4] was “inactive” each time.
In the case of `COc1ccc(N=[N+]([O-])c2ccc(OC)cc2)cc1`, the Potency entry in assay [1], in assay [2], in assay [3] and in assay [4] was “inactive” in each case.
Consider `CCS(=O)(=O)CCn1c([N+](=O)[O-])cnc1C`, for which the Potency result in assay [1], in assay [2], in assay [3] and in assay [4] was “inactive” throughout.
